# High-throughput results (PubChem)
# A selection: hits, their analogues and other compounds. The true share with any hit is near 7.3%.
# AmpC inh detg – qHTS Inhibitors of AmpC Beta-Lactamase (assay with detergent). AmpC hydrolysis of nitrocefin, absorbance 480 nm, 0.01% Triton. Potency, µM (titrated, usually from 114 µM), without a hit: at the top dose activity change, negative = inhibition, hits mostly inhibitors. hit rate 0.041% among 370,000. AID 485294, 2010;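 note: potency is the fitted concentration of half-maximal effect; 0% = no-compound wells and -100% = no-enzyme wells; nearly all actives have a fitted effect of over 25% in size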
# Target sequence (P00811 whole entry, looked up): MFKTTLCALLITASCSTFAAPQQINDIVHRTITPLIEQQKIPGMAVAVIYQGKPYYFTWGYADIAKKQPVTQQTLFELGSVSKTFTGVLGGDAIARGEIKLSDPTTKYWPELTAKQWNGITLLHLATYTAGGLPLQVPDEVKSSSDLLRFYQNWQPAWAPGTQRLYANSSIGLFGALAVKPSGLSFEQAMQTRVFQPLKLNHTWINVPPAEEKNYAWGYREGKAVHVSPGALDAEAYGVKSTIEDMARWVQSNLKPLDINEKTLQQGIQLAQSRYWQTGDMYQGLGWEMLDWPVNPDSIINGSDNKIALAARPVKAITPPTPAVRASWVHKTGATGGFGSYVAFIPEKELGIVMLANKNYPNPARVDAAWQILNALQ
#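 20 mM phosphate pH 7.0 + 0.01% (detergent screen) or 0.0001% Triton X-100; 5.3 nM AmpC reagent; cpd preinc 15 min RT; nitrocefin (800 uM stock) to start; A480 q20 s × 4 min; Activity was normalised to no-enzyme and no-compound control wells.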
# HCMV inh – qHTS Assay for inhibitors of the human cytomegalovirus (HCMV); HFF cells, HCMV-luciferase reporter, 72 h; active compounds read low; activity change, negative = inhibition, % at 57.5 µM; hit rate 4.5% among 410,000; AID 1259415, 2018; in the data active = activity change below about -60%; inconclusive = no clear call, values can overlap the other calls; inactive = above about -39%
#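 Luciferase read-out from HCMV-luciferase-infected HFFs (MOI 1 PFU/cell) 72 h post infection at 37C; compounds added after 16 h cell attachment; activity normalized between buffer-only basal and Salinomycin (10uM) inhibitor controls.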
# AmpC no deterg – qHTS Inhibitors of AmpC Beta-Lactamase (assay without detergent). P00811. AmpC nitrocefin hydrolysis, absorbance 480 nm, 0.0001% Triton. Potency, µM (series often up to 57.1 µM), inactives show at the top dose activity change, negative = inhibition, usual class: inhibitors. hit rate 0.52% among 330,000;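 note: potency is the fitted concentration of half-maximal effect; plate controls were no compound for no effect and no enzyme for full effect; nearly all actives have a fitted effect of over 20% in size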
#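 AmpC (5.3 nM in the dispensed reagent) in 20 mM phosphate pH 7.0 with 0.01% (detergent screen) or 0.0001% Triton X-100 was preincubated with compounds for 15 min at room temperature. Nitrocefin was then added from an 800 uM solution, and hydrolysis was followed at 480 nm.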
# FMDV inh – High Throughput Screening for Foot and Mouth Disease Virus Antivirals; FMDV antiviral cell-based qHTS; Potency, µM (top dose mostly 57.9 µM), without a hit: top-dose activity change, negative = inhibition, hits mostly inhibitors; hit rate 1.2% among 410,000; AID 1159524, 2015; calls by dose curve; tested in HEK293T cells; note: read-out not given here; potency is the fitted concentration of half-maximal effect; nearly all actives have a fitted effect of over 45% in size
# HCV inhibitor – qHTS Assay for Inhibitors of Hepatitis C Virus (HCV). hit rate 3.4% among 340,000. Potency, µM (titrated, usually from 41.8 µM), inactives show at the top dose activity change, negative = inhibition, most hits filed as inhibitors. AID 651820, 2012. Huh7.5.1 HCVcc-Cre infection, luciferase reporter, 44 h; note: potency is the fitted concentration of half-maximal effect
#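 Seed cells (1,000/well) for 4 h; treat with compound and infect with HCVcc-Cre, moi about 0.5. Incubate 44 h, then detect luciferase activity.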
# Numbers without * were called inactive; u = inconclusive; x = no result shown. Unless noted, calls come from the whole dose curve; as a rule, active = well fitted curve in the direction sought with a large enough effect; inconclusive = small, poorly fitted or top-dose-only effect, or another doubt; inactive = no such curve, though single readings can be large; an effect the other way counts as inactive or inconclusive. Unless noted, % is set by controls: 0 for no effect and ±100 for the full control effect.
SMILES,AmpC inh detg,HCMV inh,AmpC no deterg,FMDV inh,HCV inhibitor
Cc1noc(C)c1COc1cccc(C(=O)N(C)Cc2nc3ccccc3c(=O)[nH]2)c1,-13%,-8,-14%,u,-12%
CC(=O)n1cc(Nc2ccccc2C(=O)O)c2ccccc21,-8%,42,-20%,1%,3%
COc1ccccc1NC(=O)CSc1oc(-c2ccccc2)nc1S(=O)(=O)c1ccccc1,1%,u,x,-15%,x
Nc1ccc(N2CCN(c3ccc(F)cc3)CC2)cc1,-9%,-60*,-28%,-4%,1%
Cc1cc(NS(=O)(=O)c2ccc(NC(=O)COc3ccc(Cl)c(C)c3)cc2)no1,-8%,-28,-29%,44%,11%
Cc1nc(NC(=O)c2ccco2)sc1-c1csc(Nc2ccc(Cl)cc2Cl)n1,u,-77*,-32%,-23%,u
COc1ccc(F)cc1-c1cc(C(=O)Nc2ccc(C)c(NS(C)(=O)=O)c2)[nH]n1,x,-28,x,35µM*,x
O=C(OCCCOc1ccc(F)cc1)c1ccc(O)cc1O,-6%,-20,3.2µM*,-13%,-15%
O=C(CC1c2ccccc2C=C(c2ccsc2)N1c1ccc(-c2cccnc2)cc1)C1CC1 (stereo unspecified),x,-79*,x,0%,x
Cc1ccc(C)c(N2CCN(S(=O)(=O)c3ccc4c(c3)CCCN4C(=O)C3CCC3)CC2)c1,3%,-9,x,u,x
OCC[C@H]1C[C@@H](O)[C@H](O)[C@@]2(Cc3ccccc3CO2)O1,0%,29,-3%,4%,2%
CC1CN(C(=O)c2cc(S(=O)(=O)N(C)c3ccc(F)cc3)ccc2Cl)CC(C)O1 (stereo unspecified),2%,-29,93%,-30%,10µM*
CCN(CC)CCC(=O)N1C/C(=C/c2ccccc2)C(=O)/C(=C\c2ccccc2)C1,x,-100*,x,3.5µM*,u
COc1ccc(CCCNC(=O)C2(C)Cc3c(-c4ccc(NC(C)=O)cc4)ccnc3O2)cc1 (stereo unspecified),x,-7,x,u,x
COc1ccc(N=C2S/C(=C\c3cc(C)n(C)c3C)C(=O)N2CC(C)C)cc1,u,31,26%,-19%,10µM*
COC(=O)C(=Cc1ccc(-c2ccsc2C(=O)OC)o1)C(=O)OC,-1%,19,0%,-10%,-5%
NS(=O)(=O)c1cccc(NC(=O)CN2CCN(S(=O)(=O)c3ccc4c(c3)OCCO4)CC2)c1,x,19,-16%,0%,3%
O=C(Cn1ncc(Cl)c(Cl)c1=O)NC1CCS(=O)(=O)C1 (stereo unspecified),u,-63*,-10%,-14%,-26%
Cn1c(=O)c(Cc2ccccc2)c(O)c2ccccc21,1%,-8,-4%,11%,-13%
S=C(Nc1ccc(Nc2ccccc2)cc1)Nc1ccccn1,6%,-95*,-24%,-20%,10µM*
COc1cc(-c2cc(-c3ccc(O)cc3)nc(N)c2C#N)ccc1O,6%,-70*,195%,-13%,u
c1ccc2c(c1)nc(-c1ccncc1)n2CCNc1nc(CN2CCCCC2)cs1,-1%,-9,-24%,-22%,9%
O=C(NC[C@@H]1CCCN2CCCC[C@H]12)c1cnn(-c2nccc(-c3ccco3)n2)c1C1CC1,x,x,x,-9%,x
Cc1ccc(-c2nc3ccccc3[nH]2)cc1NC(=O)COc1cccc(C)c1C,-3%,u,x,-5%,x
COc1ccc(C(C(=O)NC(C)(C)C)N(C(=O)CCC(=O)Nc2cc(C)on2)c2ccccc2F)cc1 (stereo unspecified),-10%,8,62%,11%,8%
SMILES,AmpC inh detg,HCMV inh,AmpC no deterg,FMDV inh,HCV inhibitor
Cc1cc2c(c(-c3cnccn3)c1)OC(CNC(=O)c1ccc(-n3nc(C)cc3C)cc1)C2 (stereo unspecified),x,x,x,-10%,x
COc1ccc(S(=O)(=O)Nc2ccc(C)c(S(=O)(=O)N3CCOCC3)c2)cc1[N+](=O)[O-],0%,-35,-18%,33%,u
Cc1cc(C)nc(SCc2ccc(C(=O)N/N=C/c3ccncc3)cc2)n1,2%,19,42%,-6%,-11%
O=C(CSc1nccn1-c1ccc(F)cc1)Nc1ccc(OC(F)(F)F)cc1,3%,-68*,x,-18%,x
COc1cccc(N2CCN(c3nc(-c4ccccc4C)cc(=O)[nH]3)CC2)c1,0%,-98*,15%,-12%,u
COc1ccc(Nc2nc(N)c([N+](=O)[O-])c(NCCO)n2)cc1,0%,33,-46%,19%,0%
CN(C)CC(C)(C)CNC(=O)C1CCN(CCCc2ccccc2)CC1,u,23,-5%,15%,13µM*
CCOC(=O)c1[nH]c2c(c1C)C(=O)CC(c1ccco1)C2 (stereo unspecified),u,-81*,-30%,0%,u
CC1(C)Cc2nc(Cl)c(C#N)cc2CO1,2%,-100*,-9%,-23%,6%
COC(=O)N/N=C(\C)c1ccc(OC(F)F)cc1,7%,45,-8%,52%,21%
CCOC(=O)N(C)c1c(CC)nc2c(OCc3ccc(Cl)cc3)cccn12,x,-89*,x,-16%,x
COc1ccc(C(=O)Cn2c(C(=O)/C=C/c3ccccc3)nc3ccccc32)cc1,-8%,11,-22%,8.9µM*,u
Cc1cc(Br)ccc1OCCCCNCCO,-6%,-13,17%,-8%,10µM*
CSc1nnc(CNS(=O)(=O)c2ccc(Cl)cc2)n1C,5%,-34,-9%,-8%,15%
CC1(C(=O)Nc2ccc3[nH]ncc3c2)CCN1C(=O)C1(c2ccccc2)CC1 (stereo unspecified),x,-98*,x,-16%,x
COc1cccc(CNC(=O)CNC(=S)N(Cc2ccccc2)Cc2ccccc2F)c1,u,-66*,-11%,-18%,-18%
Cc1cccc(N2CCN(C(=O)C3CCN(S(=O)(=O)c4cn(C)cn4)CC3)CC2)c1C,-1%,u,x,-18%,x
CC(NC(=O)c1ccco1)c1nnc2n1CCN(Cc1ccc(N3CCCC3)cc1)CC2 (stereo unspecified),x,x,x,4%,x
COC(=O)c1c(NC(=O)CSc2ncnc3c2cnn3-c2ccccc2Cl)sc2c1CCCC2,5%,-85*,-35%,-21%,u
COc1ccc(-n2c(-c3ccc(C)cc3)cc3c2CC(C)(C)CC3=O)c(OC)c1,18%,u,x,-11%,x
COc1ccc(NS(=O)(=O)c2cc(NC(=O)c3cccc(OCc4c(C)noc4C)c3)ccc2OC)cc1,-8%,-65*,-12%,55%,u
CN1C[C@@H]2[C@@H]3C(=O)N(Cc4ccccc4)C(=O)[C@@H]3[C@](Cc3ccccc3)(C1=O)N2C(=O)c1ccc(C(C)(C)C)cc1,x,-98*,x,u,u
NC(=O)c1ncn([C@@H]2O[C@H](CNCc3cc(Br)ccc3OCc3ccccc3)[C@@H](O)[C@H]2O)n1,x,-12,x,-10%,u
